# Measured values published in the supplement of paper PMC10338343.
# ± gives the standard deviation.
# Tested on: MILI (PIWIL2) piRISC loaded with L1MC piRNA (26 nt)
# Assay: pre-steady-state target cleavage rate (min^-1); guide: L1MC piRNA 5'p-UAACUAAAUACUAUGCAAGCUGUAGG; MIWI and MILI are mouse PIWI proteins and EfPiwi is from a freshwater sponge; tags in brackets are library labels; higher = faster piRNA-guided slicing of the target
# Conditions: auxiliary factor: 500 nM mouse GTSF1
# Summary of the method: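 Cleave-'n-Seq reactions paired 0.1 nM transcribed, DNA-blocked target RNA library with 1 nM active affinity-purified piRISC holding one synthetic guide, plus or minus 500 nM GTSF1 partner protein, in HEPES–potassium acetate buffer at 33 °C for 0–8 or 0–960 min. After sequencing of uncleaved targets and normalisation to depth and weakly complementary targets, the pre-steady-state cleavage rate was taken from a burst-and-steady-state fit. Three trials were pooled, and k3 was capped at 0.0001 min^-1.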
row,Sequence,pre-steady-state target cleavage rate
1,UCCUGGAUGUCCUUGCAUAGUAUUUAUUA,0.0219 ± 0.0073
2,UCCUGGAUGUCGUUGCAAAGUAUUUUGUUA,0.0092 ± 0.0056
3,UCCUGGAUGUCGAACGUAUGUAUUUAGUAUA,< 0.0001
4,UCCUGGAUGUCCUUGCAUAGUAUUGAGUUA,0.0563 ± 0.019
5,UCCUCCUACAGCUUGCAUAGUUAUUACAAA,0.0124 ± 0.0054
6,UCCUGGAUGUCGAAGCAUAGUAUUUAGUA,0.0246 ± 0.008
7,UCCUGGAUGUCGAUGCAUAGUAUUUAGGUA,0.0275 ± 0.011
8,UCCUGGAUGUCCUUGCAUUGUAUUUAGAUA,0.0401 ± 0.011
9,UCCUGGAUCAGCUUGCAUAGUAUUAUCUUA,0.0326 ± 0.0079
10,UCCUGGAUGUGCUUGCAUAGUUAAUAGUUA,0.00482 ± 0.0042
11,UCCUGGAUCAGCUUGCAUAGAAUUUAGUAA,0.0373 ± 0.011
12,UCCUGGAUGAGCUUGCAUAGUUUUAAGUUA,0.0195 ± 0.0084
13,UCCUCCUACAGCUUGGUAAGUAUUUAGUAA,0.155 ± 0.025
14,UCCUGCUACAGCUUGCAUCAGUAUUUAGUUA,0.015 ± 0.0065
15,UCCUGGAUGUCGAAGCAUAGUAUUAUGUUA,0.00859 ± 0.0044
16,UCCUGGAUGUCCUUGGAUACUAUUUAGUUA,0.0119 ± 0.0061
17,UCCUGGAUCAGCUUCGAUAGUAUUUAGAAA,0.0608 ± 0.017
18,UCCUGGAACAGCUUGCAUCAGUAUUUAGUUA,0.0151 ± 0.0061

row,Sequence,pre-steady-state target cleavage rate
1,UCCUGGAUGAGCUUGGAUAGAAUUUAGUUA,0.0131 ± 0.0067
2,UCCUGGAUGUCGUAGCAUAGUAAUUAGUUA,0.0159 ± 0.0054
3,UCCUGGAACAGCUUGCAUAGUAUUAUCAAA,0.0521 ± 0.017
4,UCCUGGAUGUCCUUGCAUAGUAUUUUGAUA,0.0211 ± 0.0077
5,UCCUGGAUGUCCUUGCUAAGUAUUUAGUAA,0.0128 ± 0.006
6,UCCUGGAACAGCUUGCAUUGAAUUUAGUUA,0.0179 ± 0.006
7,UCCUCCUACAGCUUGCUAAGUAUUUACAAA,0.0519 ± 0.013
8,UCCUGGAUGUCGAACGUUAGUUUUUAGAUA,< 0.0001
9,UCCUGGAUGUCGAUGCUUAGUAUUUUGUUA,0.0154 ± 0.0056
10,UCCUGGAUCAGCUUGCAUAGAAUAUAGUUA,0.042 ± 0.012
11,UCCUGGUACACGUUGCAUAGUAUUUUCAAA,0.02 ± 0.011
12,UCCUGGAUGUCGAUGCUUAGUAUAUAGUUA,0.0304 ± 0.0073
13,UCCUGGUACAGCUUGCAUAGUAAAUAGUAA,0.151 ± 0.045
14,UCCUGGUAGAGCUUGCAUAGUAUUUUCAAA,0.00621 ± 0.0031
15,UCCUGGAUCAGCUUGCUAAGUAUUUUCAAA,0.00483 ± 0.0036
16,UCCUGCUACAGCUUGCAUACUAUUUUCAAA,0.0295 ± 0.01
17,UCCUGGUACACCUUGCAUACUAUUUAGUUA,0.228 ± 0.072

# Same assay, conditions: auxiliary factor: none (no GTSF1)
row,Sequence,pre-steady-state target cleavage rate
1,UCCUGGAUGUCGAACGUUAGGUAUUUAGUUA,< 0.0001
2,UCCUGGAUGUCGAACGUAUGUAUUUCGUUA,< 0.0001
3,UCCUGGAUGUCGUUCCAUAGUAUUUAGAUA,< 0.0001
4,UCCUGGAUGUCGAACGAAAGUAUAUAGUUA,< 0.0001
5,UCCUGGAUGUCGAACGUUAGUAUUUACAAA,< 0.0001
